{
  "source": "PubChem BioAssay",
  "note": "A number with no mark means an inactive call. The rule behind the calls is not given here.",
  "data": [
    {"molecular_target": "Pantothenate synthetase (Mycobacterium tuberculosis (strain ATCC 25618 / H37Rv)) (UniProt P9WIL5)", "sequence (P9WIL5 whole entry, looked up)": "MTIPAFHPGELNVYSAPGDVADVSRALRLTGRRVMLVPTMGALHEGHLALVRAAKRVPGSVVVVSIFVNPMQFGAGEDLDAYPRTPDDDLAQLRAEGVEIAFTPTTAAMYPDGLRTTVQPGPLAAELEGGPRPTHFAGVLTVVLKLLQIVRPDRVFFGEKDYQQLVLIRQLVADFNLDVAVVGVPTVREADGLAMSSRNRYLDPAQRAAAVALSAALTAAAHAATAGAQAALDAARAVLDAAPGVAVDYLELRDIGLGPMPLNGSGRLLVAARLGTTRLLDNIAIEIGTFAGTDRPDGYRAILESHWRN", "experiment": "Coupled enzyme confirmation of inhibitors against recombinant Mtb PanC (AID 375);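 note: 0% = full reaction with vehicle and 100% = no enzyme background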", "settings": "coupled enzyme assay; at 10 µM, stronger effect = higher value", "units": {"inhibition": "%"}, "values": [
      {"smiles": "c1ccc(Cc2ccc(OCCn3cncn3)cc2)cc1", "inhibition": 0},
      {"smiles": "CCOC(=O)CCNC(=O)Nc1ccc2nc(C)n(Cc3ccccc3Cl)c(=O)c2c1", "inhibition": 5},
      {"smiles": "CCOCCCNC(=O)CC1Oc2ccc(C)cc2NC1=O", "note": "(stereo not given)", "inhibition": 0},
      {"smiles": "O=C(O)C1CCCN1c1ncnc2c1oc1ccccc12", "note": "(stereo not given)", "inhibition": 0},
      {"smiles": "CCC(C)(NC(=O)c1ccc(=O)[nH]c1)C(=O)NC1CCCC1", "note": "(stereo not given)", "inhibition": 0},
      {"smiles": "CC1=C(C(=O)Nc2ccc(F)cc2)C(c2cccc(C)c2)n2nc(CCCO)nc2N1", "note": "(stereo not given)", "inhibition": 6},
      {"smiles": "O=C1CC(N2CCN(c3cccc(C(F)(F)F)c3)CC2)C(=O)N1c1ccccc1", "note": "(stereo not given)", "inhibition": 0},
      {"smiles": "O=C(O)C1CC(=O)N(c2ccc(Br)cc2)C1", "note": "(stereo not given)", "inhibition": 0},
      {"smiles": "Cc1ccc(NC(=O)C2CCCN(S(=O)(=O)c3cnc[nH]3)C2)c(Br)c1", "note": "(stereo not given)", "inhibition": 0},
      {"smiles": "O=C(CSc1nnnn1-c1ccccc1)c1cc2ccccc2oc1=O", "inhibition": 0},
      {"smiles": "CC(=O)c1ccc(NC(=O)c2noc3c2CCCCC3)cc1", "inhibition": 1},
      {"smiles": "C=CCOC(=O)C(C#N)c1nc2ccccc2nc1N1CCN(Cc2ccccc2)CC1", "note": "(stereo not given)", "inhibition": 2},
      {"smiles": "Cc1cc(NCCN(C)C)n2nc(-c3cccs3)cc2n1", "inhibition": 0},
      {"smiles": "CN1CCCC(OC(=O)COc2ccc(Br)cc2)C1", "note": "(stereo not given)", "inhibition": 3},
      {"smiles": "COC(=O)c1ccccc1NC(=O)C1CC(=O)N(c2ccc(F)cc2)C1", "note": "(stereo not given)", "inhibition": 20},
      {"smiles": "COc1ccc(OC)c2[nH]c(=O)c(CCNC(=O)CC(C)C)cc12", "inhibition": 2},
      {"smiles": "Cc1ccc2[nH]c(=O)c(CN(CCCN3CCOCC3)C(=O)Nc3cccc(Cl)c3)cc2c1", "inhibition": 0},
      {"smiles": "NC(=O)c1c(NC(=O)CN2CCCC2)sc2c1CCCC2", "inhibition": 4},
      {"smiles": "O=C(c1ccc2c(c1)OCCO2)C1CCN(C(=O)c2ccc(F)cc2)CC1", "inhibition": 0},
      {"smiles": "Nc1[nH]nc2nc(N3CCCC3)nc(-c3ccccc3)c12", "inhibition": 0},
      {"smiles": "S=C(c1ccc(N2CCOCC2)cc1)N1CCCCC1", "inhibition": 2},
      {"smiles": "CN1C(C(=O)Nc2ccccn2)=C(O)c2ccccc2S1(=O)=O", "inhibition": 9},
      {"smiles": "CC(C)c1nnc(SCC(=O)NCc2ccco2)n1C", "inhibition": 0},
      {"smiles": "COc1ccc2[nH]c(C)c(CCN3C(=O)OC(C)(C)C3(C)O)c2c1", "note": "(stereo not given)", "inhibition": 0},
      {"smiles": "COc1ccc(-n2c(SCc3ccc(C#N)cc3)nnc2-c2ccccn2)cc1", "inhibition": 0},
      {"smiles": "O=C(CSc1nnnn1-c1ccc2c(c1)OCO2)NCc1cccs1", "inhibition": 0},
      {"smiles": "CC(=Nc1cccc(O)c1)c1sc2ccccc2c1O", "inhibition": 0},
      {"smiles": "Clc1cccc(-c2nnc(-c3ccccc3)o2)c1", "inhibition": 0},
      {"smiles": "O=C(Nc1ccc(Br)c2cccnc12)c1ccc(Cn2cc(Cl)cn2)o1", "inhibition": 1},
      {"smiles": "Cc1ccc(-c2cc(C(=O)NCCN3CCOCC3)no2)cc1", "inhibition": 3},
      {"smiles": "CC(C)(C)n1nnnc1C(c1cccs1)N1CCN(Cc2ccccc2)CC1", "note": "(stereo not given)", "inhibition": 12},
      {"smiles": "COCCN(C(=O)CNC(=O)c1ccco1)C(C(=O)NC1CCCCC1)c1cccc(OC)c1", "note": "(stereo not given)", "inhibition": 0},
      {"smiles": "O=C(NCC(c1cccnc1)N1CCOCC1)c1ccco1", "note": "(stereo not given)", "inhibition": 2},
      {"smiles": "COCC(=O)N(Cc1nc2ccccc2c(=O)[nH]1)Cc1cccs1", "inhibition": 0},
      {"smiles": "Cc1nc2ccccc2c(=O)n1NC(=O)c1ccc(F)cc1Cl", "inhibition": 5},
      {"smiles": "CCn1cc(C2=NCC(C)O2)c2ccccc21", "note": "(stereo not given)", "inhibition": 2},
      {"smiles": "CN1CCN(c2oc(COc3ccc(-c4ccccc4)cc3)nc2C#N)CC1", "inhibition": 0},
      {"smiles": "O=C(CC(CC(=O)c1ccccc1)C(=O)O)c1ccccc1", "inhibition": 3},
      {"smiles": "O=C(CCn1c(=O)oc2ccccc21)N1CCCCCC1", "inhibition": 0},
      {"smiles": "CC(C)Cc1nnc(NC(=O)CCC(=O)N2CCOCC2)s1", "inhibition": 0}
    ]}
  ]
}
